# Measurements taken from PubChem BioAssay (NCI).
# Compounds without any hit were thinned out: in the full panel of roughly 79,000, 15% have a hit. Values without a mark were called inactive. Active and inactive are the calls of the source. Cut-off read from the data, not from the text of the source: active = growth inhibition above about 70%; inactive = the rest.
# Test: NCI Yeast Anticancer Drug Screen. Data for the cln2 rad14 strain (AID 165);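 note: 0% = growth equal to vehicle treated cultures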
# Details: S. cerevisiae cln2 rad14 strain, at 50.0 µM, active compounds read high
# Outline: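 Growth inhibition, relative to vehicle-treated controls, is the read-out. The test organism is a yeast strain with defined genetic alterations, cln2 rad14.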
row,SMILES,growth inhibition
1,OC(CC1CCCC(CC(O)c2ccccc2)N1CCc1ccccc1)c1ccccc1 (centres undefined),35.4%
2,Cc1c(-c2ccc(Cl)cc2)n[nH]c1-c1[nH]nc(-c2ccc(Cl)cc2)c1C,3.75%
3,N=c1sc2ccccc2n1CC(=O)O,-22.6%
4,CCOc1ccc(Cc2ccc3c(c2)OCO3)cc1C,-13.2%
5,Cc1cc(O)c(C(C)C)cc1N=O,16.6%
6,CCC(=O)OCCSCCOC(=O)CC,-10.3%
7,C[Si](C)(C)CN=P(c1ccccc1)(c1ccccc1)c1ccccc1,17.4%
8,CC(=O)Oc1cccc(/C=C/C(=O)O)c1,3.75%
9,CCCCOC1NC(=O)NC(=O)C1(F)C(=O)OCC (centres undefined),9.4%

# Test: NCI Yeast Anticancer Drug Screen. Data for the bub3 strain (AID 167)
# Details: S. cerevisiae bub3 mutant strain, at 50.0 µM, active compounds read high
# Outline: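 Inhibition values come from growth of compound-treated mutant yeast normalised to vehicle-treated controls.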
row,SMILES,growth inhibition
1,CCOC(=O)c1csc(N)n1,-9.7%
2,CS/C(=C\c1ccc2ccccc2[n+]1C)N1CCN(CCCO)CC1,-7.4%
3,COc1ccc(Cc2ccc(OC)c3ccccc23)c2ccccc12,15.2%
4,Cn1c(N(CCO)CCO)cnc1[N+](=O)[O-],-17.6%
5,Cc1cc(S(=O)(=O)NC(=NCC(=O)NN)NN)c(S)cc1Cl,1.3%
6,C=CCN1C(=O)c2ccccc2C1=O,22.6%
7,OCC1OC(n2ncc3c(Nc4ccccc4)ncnc32)C(O)C1O (centres undefined),6.9%
8,COc1ccc([N+](=O)[O-])c(OC)c1,-23.4%
9,O=C1C(=O)c2ccccc2C(O)=C1CC=C(Cl)Cl,29.9%
10,CC(=O)SCC(C)CCl (centres undefined),-17.7%
11,Cc1ccnc(N=C(N)Nc2cc(C)ccn2)c1,6.75%
12,Nc1c(Cl)ncnc1Cl,19.7%
13,CCOC(=O)C1OC1(C)c1ccc(Cl)cc1 (centres undefined),-5.8%
14,CCC(=O)Oc1cc(C(C)(C)C)c(OC(=O)CC)cc1C(C)(C)C,10.9%
15,COc1cc(Cc2cc(OC)c(OC)c(OC)c2)ccc1O,19.1%
16,O=C(O)C(Nc1ccccc1)c1ccccc1 (centres undefined),4.65%
17,COc1cc2nccnc2c(N)c1OC,-0.95%
18,CC(C)CC(O)CC(C)C,-15.3%

row,SMILES,growth inhibition
1,N#CCCCCCCC(N)=O,-5.6%
2,CCOP(=O)(OCC)/C(C#N)=C/c1cnc(-c2ccccc2)[nH]1,13.4%
3,CSc1nc(N(C)C)c2[nH]c(C)nc2n1,10.6%
4,C=C1C(=O)O[C@@H]2[C@H]1CC[C@H](C)[C@@H]1CCC(=O)[C@@]21C,12.8%
5,Cc1ccc(S(=O)(=O)N2CCC(C(=O)O)(c3ccccc3)CC2)cc1,-56.2%
6,O=C1c2ccccc2CN1c1ccc(O)cc1,-1.2%
7,O=[N+]([O-])c1ccc(N2CCN=N2)cc1,-14.2%
8,CCN1C(=O)C(=O)C(CC)(CC)C1=O,0.85%
9,FC1(F)ON2CCc3ccccc3C2[C@H]1c1ccccc1 (some centres undefined),22.4%
10,N#CC(c1ccccc1)C1CCCCC1 (centres undefined),6.1%
11,CCN(CC)CCNC(=O)c1ccc(NCN2C(=O)NC(c3ccccc3)(c3ccccc3)C2=O)cc1,15.7%
12,O=c1c2c(no[n+]2[O-])c2ccccc2n1-c1ccccc1,97.2% (active)
13,CC(=O)OCC1OC(n2cccnc2=O)C(OC(C)=O)C1OC(C)=O (centres undefined),8.7%
14,OC(CC1CCCC(CC(O)c2ccccc2)N1CCc1ccccc1)c1ccccc1 (centres undefined),38.2%
15,Cc1c(-c2ccc(Cl)cc2)n[nH]c1-c1[nH]nc(-c2ccc(Cl)cc2)c1C,-11.4%
16,N=c1sc2ccccc2n1CC(=O)O,3.85%
17,CCOc1ccc(Cc2ccc3c(c2)OCO3)cc1C,-2.1%
